IL-1B inflam inh – inflammasome signaling inhibition, IL-1 beta readout. THP-1 LPS/ATP IL-1B secretion, AlphaLISA, 16 h; stronger effect = lower value. activity change, % at 57.5 µM. 360,000 compounds, 4.7% hits; in the data active = activity change below about -50%; inconclusive = mostly about -30% to -49%
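THP-1 cells pretreated 1 hr with compounds (up to 57.5 uM final), then stimulated with LPS (250 ng/mL final) plus ATP (1.25 mM final); secreted IL-1B measured by AlphaLISA after 16 hr, decreased signal indicating inhibition.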
DT40 TDP1 CPT – growth inhibition of DT40 Tdp1-/-;hTDP1 cells with camptothecin (screen for TDP1 inhibitors) | chicken DT40 Tdp1-/-;hTDP1 cells + 20 nM CPT, ATP luminescence, 48 h | Potency, µM (highest dose often 46.2 µM), for inactives: at the highest dose activity change, negative = growth inhibition, usual class: inhibitors | 420,000 compounds, 12% hits; also: potency is read from the fitted curve at half-maximal effect; nearly all actives have a fitted effect of over 55% in size
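Cell growth measured by CellTiter-Glo luminescence after a minimum 48 h, 37 C compound exposure with 20 nM CPT in Tdp1-knockout DT40 cells stably expressing hTDP1, seeded 400/well; qHTS titration format.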
HT1080 IDH1KD tx – HT-1080 IDH1 knockdown cell toxicity (counter line) | 360,000 compounds, 2% hits | Potency, µM (titrated, usually from 46.1 µM), for inactives: top-dose activity, negative = toxicity, usual class: cytotoxic | HT-1080 IDH1 knockdown viability, ATP luminescence, 48 h | AID 686971;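 also: potency is read from the fitted curve at half-maximal effect; 0% = DMSO wells and -100% = cell-free medium wells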
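IDH1KD HT-1080 cells, 750/well, RPMI + 5% FBS; compound pinned after 2 h settling; 48 h, 37 °C; CellTiter-Glo luminescence; % activity normalised to DMSO and no-cell wells; curves fitted, classed by r2 and efficacy.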
TDP1 cell noCPT – qHTS for Inhibitors of human tyrosyl-DNA phosphodiesterase 1 (TDP1): qHTS in cells in absence of CPT. AID 686978, 2013. DT40 Tdp1-/- hTDP1 cells, no CPT, ATP luminescence, 48 h. 420,000 compounds, 15% hits. Potency, µM (highest dose often 46.2 µM), for the others: top-dose activity change, negative = growth inhibition, most hits filed as inhibitors; also: potency is read from the fitted curve at half-maximal effect; nearly all actives have a fitted effect of over 55% in size
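Chicken DT40 Tdp1-/- cells complemented with human TDP1, screened without camptothecin (DMSO vehicle only), 400 cells/well. Compounds pin-transferred, cells incubated at 37 °C for at least 48 hr. Growth read as ATP-dependent luminescence (CellTiter-Glo, 30 min at RT).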
HT1080NT lethal – kills 2HG-producing HT-1080-NT fibrosarcoma cells. 360,000 compounds, 1.6% hits. Potency, µM (doses to about 46.1 µM), for the others: at the highest dose activity, negative = less viability, most hits filed as cytotoxic. HT-1080-NT fibrosarcoma viability, CellTiter-Glo ATP luminescence, 48 h;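 also: NT is the 2HG producing partner of a matched IDH1 knockdown line; potency is read from the fitted curve at half-maximal effect; 0% = DMSO-treated cells and -100% = media-only wells without cells; nearly all actives have a fitted effect of over 55% in size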
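Fibrosarcoma NT cells, 750 per well in 5% FBS RPMI, were exposed to compound for 48 hours. Viability: CellTiter-Glo luminescence.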
* marks the source's active call; other numbers are inactive results; i = inactive; ? = inconclusive; · = no result given; ! = not confirmed by another sample; [ ] = remark or other dose. Compounds with a hit are over-represented: about 19% of the library has one in this group of screens. Unless noted, calls follow the shape of the dose curve; as a rule, active = well fitted curve in the direction sought with a large enough effect; inconclusive = small, poorly fitted or top-dose-only effect, or another doubt; inactive = no such curve, though single readings can be large; an effect the other way counts as inactive or inconclusive. Unless noted, % is scaled to controls: 0 for no effect and ±100 for the full control effect.

SMILES	IL-1B inflam inh	DT40 TDP1 CPT	HT1080 IDH1KD tx	TDP1 cell noCPT	HT1080NT lethal
CCc1nc2ccc(C(=O)NCc3cccs3)cn2c1N(CC)CCOC	-1	?	9%	?	17%
CCOc1ccc2nc(N/C(N)=N/C(=S)Nc3ccc(C)c(C)c3)nc(C)c2c1	-14	-83%	-1%	-45%	-1%
CCCCn1c(N)c(N(Cc2ccccc2OC)C(=O)C(C)Oc2ccc(Cl)cc2)c(=O)[nH]c1=O (stereo unspecified)	i	-15%	-3%	-11%	-4%
COc1ccc(NC(=O)C2CCCN(CCCc3ccccc3)C2)cc1OCC(C)C (stereo unspecified)	-85*	7.3µM*	-11%	5.2µM*	?
CCCC(=O)c1ccc(N2CCCCCC2)c(F)c1	-8	?	-5%[9.24 µM]	23µM*	-1%
Clc1cccc(-c2nc(-c3ccccn3)no2)c1	13	-21%	?	?	?
Cc1nc([N+](=O)[O-])c(C(=O)OCc2ccccc2C#N)n1C	-6	5%	1%	0%	0%
COC/C=C/C1=CC2=CC(=O)C(C)(OC(=O)c3cnc4ccccc4n3)C(=O)C2=CN1C1CC1 (stereo unspecified)	-13	?	4%	21µM*	0%
Cc1ccc(NC(=O)CSc2ccc3c(c2)OCCO3)c(O)c1	0	18µM*	-4%	?	8%
CCCCC(=O)Nc1ccc(C(=O)N2CCN(C)CC2)cc1	-24	-15%	9%	0%	18%
CC(C)n1c(O)c(N=NC(=O)Cc2csc(N3CCOCC3)n2)c2ccccc21	8	?	7%	?	15%
CC(=O)Nc1cccc(Nc2nc3ccccc3n3c(C)nnc23)c1	·	2.6µM*	·	2.3µM*	·
S=c1[nH]nc(COc2ccc(Cl)cc2)n1Cc1ccco1	12	4%	-8%	21µM*	-7%
COc1ccc(NC(=O)C2(S(=O)(=O)c3ccc(C)cc3)CC2)cc1OC	-5	-2%	1%	-27%	21%
O=C(Nc1cccc(S(=O)(=O)C(F)F)c1)c1ccc(S(=O)(=O)N2CCCCC2)cc1	-62*	?	?	?	?
CSc1ccc(C#N)cc1NC(=O)c1ccccc1C	-10	-11%	16%	-29%	16%
CCNc1nc(C(=O)O)nc(N2CCOCC2)n1	10	3%	24%	-9%	1%
CC1(C(=O)NCCc2c[nH]c3ccccc23)C=CCN1C(=O)c1ccccc1 (stereo unspecified)	17	-22%	17%	2%	10%
COCCCn1c(SCC(=O)Nc2nc3ccccc3s2)nnc1-c1ccoc1C	15	-19%	-8%	?	-4%
CCn1c(=O)cc(SCC(=O)N2CCN(c3cc(C)ccc3C)CC2)c2ccccc21	·	16µM*	·	?	·
CCOC(=O)c1c(-c2ccccc2)csc1NC(=O)CSc1nnnn1C	-8	18µM*	11µM*	?	?
COc1cc(OC)cc(-c2c(-c3cccs3)c3cc(-c4ccc5[nH]ccc5c4)ccc3n2C)c1	-9	?	-1%	?	-1%
Cc1ccc2c(/C=C/c3ccc(N(C)C)cc3)ccnc2c1C	·	13µM*	·	?	·
C/C(=N\NC(=O)c1c(Br)c(C)nn1C)c1cccc(NC(=O)c2ccccc2C)c1	-8	?	16%	?	24%
CCCCn1cnc2c(c(-c3ccccc3)c(-c3ccccc3)n2Cc2ccco2)c1=N	-73*	-3%	-16%	-16%	-20%
CC1(C)CC(=O)C(C=Nc2ccc(O)cc2)=C(O)C1	26	?	-2%[9.24 µM]	23µM*	?
Cc1ccc2oc(-c3cc(NC(=O)/C=C/c4ccco4)ccc3Cl)nc2c1	·	?	·	21µM*	·

Compound activity as filed in PubChem BioAssay.
